Assay results published in PubChem BioAssay (Tox21).
Inconclusive results are not listed. Calls of active or inactive are those of the source. Unless noted, calls come from the whole dose curve; as a rule, active = well fitted curve in the direction sought with a large enough effect in the repeat runs; inconclusive = weak or mixed curves; inactive = no such curve, though single readings can be large; an effect the other way counts as inactive or inconclusive.

Key:
[1] = qHTS assay for small molecule agonists of the p53 signaling pathway (AID 651631; calls by dose curve; note: nearly all actives have a fitted effect of over 15% in size)
Outline: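 We treat p53RE-bla HCT-116 cells with compounds for 16 h at 37 °C, add LiveBLAzer B/G FRET substrate for 2 h at room temperature, and measure fluorescence intensity.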

[2] = qHTS assay for small molecules that induce genotoxicity in human embryonic kidney cells expressing luciferase-tagged ATAD5 (AID 651632); note: nearly all actives have a fitted effect of over 15% in size
Outline: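 HEK293T cells carrying luciferase-tagged ATAD5 were given compound or DMSO vehicle and incubated 16 hr at 37C, 5% CO2. Luciferase activity was read after 30 min at room temperature with Amplite; a rise signals genotoxic stress.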

[3] = qHTS assay for small molecule agonists of the p53 signaling pathway - cell viability (AID 651633; calls by dose curve;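 note: p53RE-bla HCT reporter cells with a stable beta-lactamase p53 reporter; series mostly up to about 83 µM; nearly all actives have a fitted effect of over 30% in size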)
Outline: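 Viability counter-read: CellTiter-Glo luminescence (30 min, room temperature) in the same p53RE-bla plates. These plates had been exposed to compounds for 16 h at 37 C.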

[4] = qHTS assay for small molecules that induce genotoxicity in human embryonic kidney cells expressing luciferase-tagged ATAD5 - cell viability (AID 651634; calls by dose curve; note: nearly all actives have a fitted effect of over 25% in size)
Outline: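 HEK293T cells carrying luciferase-tagged ATAD5, 2,000 cells/well, exposed to compound for 15.5 hr at 37C. Viability read as live-cell protease activity by CellTiter-Fluor fluorescence after 30 min at 37C.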

[5] = qHTS assay for small molecule disruptors of the mitochondrial membrane potential - cell viability (AID 720634; calls by dose curve;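 note: human HepG2 liver cancer cells; series mostly up to about 83 µM; nearly all actives have a fitted effect of over 20% in size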)
Outline: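 HepG2 cells, 2,000 per well, attached overnight, then treated 1 hr at 37 C, 5% CO2. Viability read as ATP by CellTiter-Glo luminescence after 30 min at room temperature. Read in the same wells as the m-MPI membrane-potential dye assay.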

[6] = qHTS assay for small molecule disruptors of the mitochondrial membrane potential (AID 720635)
Outline: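 Mitochondrial membrane potential tracked with Mito-MPS dye, red aggregates (ex 540/em 590 nm) against green monomers (ex 490/em 535 nm). Compound treatment 1 hr at 37C, dye 30 min in HepG2.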

[7] = qHTS assay to test for compound auto fluorescence at 590 nm (red) in HepG2 cells (AID 720674)
Outline: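 We screened compounds on adherent HepG2 cells, incubating them for an hour at 37 C in 5% CO2 before reading emission at 590 nm under 540 nm excitation; values reflect equivalence to Rose Bengal sodium fluorescence.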

[8] = qHTS assay to test for compound auto fluorescence at 535 nm (green) in HepG2 cells (AID 720675)
[9] = qHTS assay to test for compound auto fluorescence at 460 nm (blue) in HEK293 cells (AID 720678)
Outline: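 Auto fluorescence in the blue band was quantified as triamterene equivalency. HEK293 cells were seeded at 2,000/well, dosed after a 4-5 hr attachment, and kept overnight at 37C before the 405/460 nm reading.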

[10] = qHTS assay to test for compound auto fluorescence at 590 nm (red) in HEK293 cells (AID 720679)
Outline: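 Autofluorescence equivalency to Rose Bengal sodium, 540/590nm, in HEK293 cells exposed overnight to 23 nL compound per well.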
% is set by controls: 0 for no effect and ±100 for the full control effect.

ClC(Cl)(Cl)Cl
inactive: Potency [1] | outcome [2] | Potency [3] | Potency [4] | Potency [5] | Potency [6] | outcome [7] | outcome [8] | outcome [9] | outcome [10]

COc1cc(CC(C)N)cc(OC)c1OC (stereo not given)
inactive: Potency [1] | outcome [2] | Potency [3] | Potency [4] | Potency [5] | Potency [6] | outcome [7] | outcome [8] | outcome [9] | outcome [10]

O=C(Cl)CCl
inactive: Potency [1] | outcome [2] | Potency [3] | Potency [4] | Potency [5] | Potency [6] | outcome [7] | outcome [8] | outcome [9] | outcome [10]

CCCCCCC(=O)CCCCCC/C=C/C[C@@H](O)[C@H](O)[C@@](N)(CO)C(=O)O
inactive: Potency [1] | outcome [2] | Potency [3] | Potency [4] | Potency [5] | Potency [6] | outcome [7] | outcome [8] | outcome [9] | outcome [10]

ClCOCCl
inactive: Potency [1] | outcome [2] | Potency [3] | Potency [4] | Potency [5] | Potency [6] | outcome [7] | outcome [8] | outcome [9] | outcome [10]

BrCc1ccc(Br)cc1
inactive: Potency [1] | outcome [2] | Potency [3] | Potency [4] | Potency [5] | Potency [6] | outcome [7] | outcome [8] | outcome [9] | outcome [10]

CC(C)(C)C(=O)Cl
inactive: Potency [1] | outcome [2] | Potency [3] | Potency [4] | Potency [5] | Potency [6] | outcome [7] | outcome [8] | outcome [9] | outcome [10]

CCCCCCC1CCOC1=O (stereo not given)
inactive: Potency [1] | outcome [2] | Potency [3] | Potency [4] | Potency [5] | Potency [6] | outcome [7] | outcome [8] | outcome [9]

Nc1c(Cl)c(F)nc(OCC(=O)O)c1Cl
inactive: Potency [1] | outcome [2] | Potency [3] | Potency [4] | Potency [5] | Potency [6] | outcome [7] | outcome [8] | outcome [9]

CCC1(c2ccccc2)CCC(=O)NC1=O (stereo not given)
inactive: Potency [1] | outcome [2] | Potency [3] | Potency [4] | Potency [5] | Potency [6] | outcome [7] | outcome [8] | outcome [9] | outcome [10]

O=C(Cl)/C=C/C(=O)Cl
inactive: Potency [1] | outcome [2] | Potency [3] | Potency [4] | Potency [5] | Potency [6] | outcome [7] | outcome [8] | outcome [9]

C=CC(=O)OCCN(C)C
inactive: Potency [1] | outcome [2] | Potency [3] | Potency [4] | Potency [5] | Potency [6] | outcome [7] | outcome [8] | outcome [9] | outcome [10]

CC(C)(C)NC[C@H](O)c1ccc(O)cc1Cl
inactive: Potency [1] | outcome [2] | Potency [3] | Potency [4] | Potency [5] | Potency [6] | outcome [7] | outcome [8] | outcome [9]

Cl/C=C/CCl
inactive: Potency [1] | outcome [2] | Potency [3] | Potency [4] | Potency [5] | Potency [6] | outcome [7] | outcome [8] | outcome [9] | outcome [10]

COc1ccc(CN2CCNCC2)c(OC)c1OC
inactive: Potency [1] | outcome [2] | Potency [3] | Potency [4] | Potency [5] | Potency [6] | fluorescence, relative to Rose Bengal [7] -0.414% [at 18.6 µM] | fluorescence, % of fluorescein control [8] 0.0608% [at 18.6 µM] | fluorescence, % of triamterene [9] -0.103% [at 18.6 µM]

C=C1CC[C@@]2(O)[C@H]3Cc4ccc(O)c5c4[C@@]2(CCN3CC2CC2)[C@H]1O5
inactive: Potency [1] | outcome [2] | Potency [3] | Potency [4] | Potency [5] | Potency [6] | outcome [7] | outcome [8] | outcome [9]

CCN(CC)CCOC(=O)C(O)(c1ccccc1)c1ccccc1
inactive: Potency [1] | outcome [2] | Potency [3] | Potency [4] | Potency [5] | Potency [6] | outcome [7] | outcome [8] | outcome [9] | outcome [10]

Cc1ccc2c(c1)C1CN(C)CCC1N2 (stereo not given)
inactive: Potency [1] | outcome [2] | Potency [3] | Potency [4] | Potency [5] | Potency [6] | outcome [7] | outcome [8] | outcome [9]

CCOC(=O)N(C)N=O
inactive: Potency [1] | outcome [2] | Potency [3] | Potency [4] | Potency [5] | Potency [6] | outcome [7] | outcome [8] | outcome [9] | outcome [10]

Cc1cc(OC(=O)N(C)C)nn1C(=O)N(C)C
inactive: Potency [1] | outcome [2] | Potency [3] | Potency [4] | Potency [5] | Potency [6] | outcome [7] | outcome [8] | outcome [9] | outcome [10]

NC(=O)OCCCc1ccccc1
inactive: Potency [1] | outcome [2] | Potency [3] | Potency [4] | Potency [5] | Potency [6] | outcome [7] | outcome [8] | outcome [9]

C[N+]1(C)CCCCC1
inactive: Potency [1] | outcome [2] | Potency [3] | Potency [4] | Potency [5] | Potency [6] | outcome [7] | outcome [8] | outcome [9] | outcome [10]

NCC1(CC(=O)O)CCCCC1
inactive: Potency [1] | outcome [2] | Potency [3] | Potency [4] | Potency [5] | Potency [6] | fluorescence, relative to Rose Bengal [7] 0.106% [at 18.6 µM] | fluorescence, % of fluorescein control [8] 0.0214% [at 18.6 µM] | fluorescence, % of triamterene [9] 0.0823% [at 18.6 µM] | fluorescence, % of fluorescent control [10] 0.0233% [at 18.6 µM]

N=C(N)[Se]
inactive: Potency [1] | outcome [2] | Potency [3] | Potency [4] | Potency [5] | Potency [6] | outcome [7] | outcome [8] | outcome [9]

CS(=O)(=O)Cl
inactive: Potency [1] | outcome [2] | Potency [3] | Potency [4] | Potency [5] | Potency [6] | outcome [7] | outcome [8] | outcome [9]
